Chronic BCR inh: inhibitors of chronic active B-cell receptor signaling | Potency, µM (series often up to 46.1 µM), inactives show at the top dose activity change, negative = inhibition, usual class: inhibitors | hit rate 0.05% among 340,000 | ABC-DLBCL IkBa-CBG/CBR reporter, luminescence ratio, 4 h; active means well fitted inhibition curve with a large enough effect in the signal ratio, with a control signal flat, not every such curve was filed as active; inconclusive means small, poorly fitted or top-dose-only effect, or effect the other way, or a change in a side signal; the % refers to the signal ratio;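 further: potency means the concentration at half of the fitted maximal effect; plate controls were basal doxycycline-induced cells for no effect and cells given 10 µM MG132 for full effect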
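Cell line TMD8 (human ABC DLBCL), stably expressing tet-inducible CBG68-IkBa fusion and CBR; IMDM/0.5% FBS; cpd up to 46 uM; dox induction, 4 h, 37C/5% CO2; dual luminescence; green/red ratio; MG132 control.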
RORg inh: blocks mouse ROR gamma transcriptional activity. P51450. Drosophila S2 Gal4-RORgamma UAS-luciferase reporter, 20 h. Potency, µM (highest dose often 53.6 µM), without a hit: at the highest dose activity change, negative = inhibition, actives largely listed as inhibitors. hit rate 5.4% among 310,000. AID 2551; further: potency means the concentration at half of the fitted maximal effect; on the % scale 0 is the no-effect control and ±100 the full control effect; nearly all actives have a fitted effect of over 60% in size
Target sequence (P51450 whole entry, looked up, the tested form may be a part): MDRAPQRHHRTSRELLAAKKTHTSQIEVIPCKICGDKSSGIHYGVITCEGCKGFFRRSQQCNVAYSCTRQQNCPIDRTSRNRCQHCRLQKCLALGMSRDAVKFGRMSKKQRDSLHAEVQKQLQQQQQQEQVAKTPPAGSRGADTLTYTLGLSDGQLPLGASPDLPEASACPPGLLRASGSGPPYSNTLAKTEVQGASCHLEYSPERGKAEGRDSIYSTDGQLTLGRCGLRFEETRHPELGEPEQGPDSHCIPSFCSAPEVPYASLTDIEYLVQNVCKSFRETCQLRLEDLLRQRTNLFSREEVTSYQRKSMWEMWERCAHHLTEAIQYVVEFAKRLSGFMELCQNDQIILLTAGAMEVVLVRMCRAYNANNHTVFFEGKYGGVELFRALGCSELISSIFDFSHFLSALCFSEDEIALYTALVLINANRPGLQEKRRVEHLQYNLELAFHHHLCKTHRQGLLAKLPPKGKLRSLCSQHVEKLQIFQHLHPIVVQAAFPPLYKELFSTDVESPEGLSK
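A Gal4/UAS one-hybrid system in insect cells: metallothionein-promoter Gal4–ROR gamma fusion plus Photinus luciferase reporter. Copper sulfate 700 uM final, 20 hr ambient incubation, luminescent detection after 10 min with reagent.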
SW480 rereplic: DNA re-replication induction in SW480 cells. SW480 DNA re-replication, Hoechst DNA content imaging, 48 h. Potency, µM (series often up to 46.1 µM), inactives show at the top dose re-replication activation, actives largely listed as activators. hit rate 1.8% among 340,000. AID 624297; further: potency means the concentration at half of the fitted maximal effect; % of control where 0% means no effect; nearly all actives have a fitted effect of over 55% in size
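Image-based DNA-content assay: after two days of treatment, nuclei were labelled with the DNA dye Hoechst and imaged, and hits were compounds raising the count of nuclei showing high fluorescence intensity.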
Gal4-VP16 FLuc: counter-screen for ROR gamma inhibitors: Gal4-VP16 reporter. Potency, µM (doses to about 53.6 µM), for inactives: at the top dose activity, negative = inhibition, most hits filed as inhibitors. hit rate 3.5% among 310,000. Drosophila S2 Gal4-VP16 UAS-luciferase, luminescence, 20 h;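 further: Gal4-VP16 expression switched on by copper sulfate through the metallothionein promoter; potency means the concentration at half of the fitted maximal effect; on the % scale 0 is the no-effect control and ±100 the full control effect; nearly all actives have a fitted effect of over 50% in size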
Giardia killer: kills Giardia lamblia; Giardia lamblia trophozoite viability; activity change, % at 7.66 µM, hits read low; hit rate 0.15% among 340,000; in the data active means activity change below about -80%; inconclusive means between about -30% and that limit;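 further: parasites exposed to compound for two days anaerobically before the ATP read; on the % scale 0 is the no-effect control and ±100 the full control effect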
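ATP-content bioluminescence gauges trophozoite survival. Cells (100/well) receive compound and incubate anaerobically for 48 hrs at 37 deg C; detection reagent follows for 15-30 min at room temperature.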
MCF10A rereplic: inducers of DNA re-replication in MCF 10A breast cells; MCF 10A DNA re-replication, Hoechst nuclear intensity, 48 h; Potency, µM (top dose mostly 46.1 µM), without a hit: at the highest dose activity, positive = re-replication, usual class: activators; hit rate 2.9% among 350,000; further: potency means the concentration at half of the fitted maximal effect; % of control where 0% means no effect; nearly all actives have a fitted effect of over 50% in size
Starred values were filed as active, the others as inactive; ? = inconclusive; nt = no result shown; [ ] = another dose, or the depositor's remark. Rows were chosen to be rich in hits. Some 8.3% of all compounds tested hit in one or more screens of this group. Unless noted, the call rests on the fitted dose curve; in most records, active means well fitted curve in the direction sought with a large enough effect; inconclusive means small, poorly fitted or top-dose-only effect, or another doubt; inactive means no such curve, though single readings can be large; an effect the other way counts as inactive or inconclusive.

SMILES	Chronic BCR inh	RORg inh	SW480 rereplic	Gal4-VP16 FLuc	Giardia killer	MCF10A rereplic
CN(C)c1nc(NCc2ccccc2)nc(N/N=C/c2cccc(Br)c2)n1	?	3.5µM*	?	11µM*	14	?
CC1CC(=O)NN1C(=O)c1ccccc1 (stereo not drawn)	3%	-12%	-6%	-2%	2	1%
CCOc1ccc(C(=O)Nc2ccccc2N2CCCC2)cc1	3%	-19%	?	-9%	-8	?
NC(=O)c1c(-c2ccc(Cl)cc2Cl)csc1NC(=O)Cc1ccccc1	13%	?	-15%	7.1µM*	-19	23µM*
CCc1cccc(C)c1NC(=O)c1cc(S(=O)(=O)N(C)Cc2ccccc2)ccc1F	4%	nt	nt	nt	nt	nt
COc1ccc(-n2nc(C(=O)Nc3ccc(OC)c(OC)c3)c3c4ccccc4n(C)c3c2=O)cc1	?	24%	16µM*	-2%	2	?
Cc1ccc2nc(-c3ccc(O)cc3)oc2c1	2%	2.5µM*	-2%[1.84 µM]	7.1µM*	?	-22%
O=C(N/N=C/c1ccc(-c2ccc(Br)cc2)o1)c1ccc2c(c1)OCO2	?	3.5µM*	24%	10µM*	-13	?
CC(C)(C)[C@@H]1C=C(C(=O)Nc2ccccc2)O[C@H](OCc2ccc(CO)cc2)C1	1%	-32%	13%	-29%	5	1%
CC1CC2(CC(C)(C(=O)CSc3n[nH]c(-c4ccccc4Cl)n3)OC2=O)C(=O)O1 (stereo not drawn)	0%	10µM*	?	?	14	1%
O=C(N/N=C/c1ccncc1)c1cc(C2CC2)nc2ccccc12	-1%	3%	-8%	-9%	26	-6%
CCc1ccc(-c2nc(C(N)=O)c3[nH]c(=O)n(-c4ccccc4OC)c3n2)cc1	-12%	?	9.2µM*	-5%	-27	?
O=[N+]([O-])c1cccc(-c2ccc(/C=N/NC(=S)NCc3ccco3)o2)c1	?	0.45µM*	-2%	3.2µM*	-1	?
O=c1c(Cl)c(Cl)cnn1Cc1ccc(F)cc1	?	?	6.5µM*	?	9	3.7µM*
CC(C)CCNC(=S)Nc1ccccn1	0%	0.56µM*	-6%	4µM*	-8	0%
O=C(NN=Cc1ccc(F)cc1)c1ccccc1NS(=O)(=O)c1cccs1	2%	nt	1%	nt	-14	14%
CCC(C(=O)Nc1nc(C)c(C)s1)c1ccccc1 (stereo not drawn)	4%	?	?	?	20	24%
COc1cccc(C(=O)Nc2nc(C)cs2)c1	?	?	0%[9.22 µM]	-23%	-20	2%
COc1ccc(OC)c(C2C(C#N)=C(N)Oc3cc(N)ccc32)c1 (stereo not drawn)	3%	11%	?	2%	-11	-180%[0.0737 µM]
CCOC(=O)c1nnc(-c2ccccc2)nc1Oc1ccccc1Cl	?	4.5µM*	3%	5µM*	3	?
Clc1ccccc1-c1ncnc2ccc(Br)cc12	-11%	?	?	-6%	-3	-3%
O=C(NCc1ccncc1)c1cccc(S(=O)(=O)Nc2ccc(SC(F)F)cc2)c1	-1%	nt	-2%	nt	?	13%
COc1ccc2c(c1)O[C@H](c1ccc3c(c1)OCO3)[C@@H](OC(=O)Nc1cc(OC)c(OC)c(OC)c1)C2=O	?	-19%	12µM*	-4%	nt	?
CC(=O)c1cc(-c2ccc(F)cc2)n(CC(=O)NC(C)c2ccccc2)c1C (stereo not drawn)	-6%	nt	nt	nt	nt	nt
CCOC(=O)c1ccc(Oc2cc(C)nc(Cl)n2)cc1	-12%	7%	-40%	-9%	-8	?
C=CCOc1ccc2cccc(/C=N/NC(=O)c3cc4cc([N+](=O)[O-])ccc4s3)c2c1	7%	28%	21µM*	-3%	13	?
CCc1nnc(NC(=O)C2CCCN2C(=O)Nc2ccccc2)s1 (stereo not drawn)	-3%	-13%	2%	7%	16	12%
COc1cc(OC)c2c(-c3cccc(-c4ccc(CO)cc4)c3)cc(=O)oc2c1	?	-38%	0.73µM*	?	23	?
O=C1C2C3C=CC(C3)C2C(=O)N1c1ccc(N2CCN(c3ccccn3)CC2)c([N+](=O)[O-])c1 (stereo not drawn)	-3%	?	?	4µM*	-2	?
